High-throughput results: PubChem BioAssay, several laboratories
In the library only some 2.8% were active in any assay of this set; here they are far more common.
KKLEB cytotox: counter-screen for CF NF-kB inhibitors: cytotoxicity. activity change (cytotoxicity), % at 5 µM. 0.36% of 360,000 active. KKLEB CF airway cells viability, ATPlite luminescence, overnight; stronger effect = lower value; cells stimulated with P. aeruginosa culture filtrate. AID 602141;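 active means corrected activity change at or below -50% at 5 µM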
Shn3 inh set2: reduces Shn3 3'UTR luciferase signal in osteoblasts | Clone20 osteoblast Shn3 3'UTR firefly luciferase, 24 h | inhibition, % at 12.5 µM | 0.52% of 360,000 active;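 active means mean inhibition of at least 75% with every replicate also reaching 75%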;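 further: 0% = median of neutral control wells and 100% = pilot-screen positive control compound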
Peg3 prom inh: inhibitors of Peg3 promoter; inhibition, % at 20 µM; HeLa PEG-Prom luciferase reporter, luminescence, overnight; AID 588405; 1.7% of 360,000 active;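 active means inhibition of at least 50% at 20 µM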
CF NFkB inh: blocks PAF-induced NF-kB reporter in cystic fibrosis cells; KKLEB NF-kB-GFP reporter, GFP fluorescence overnight; inhibition, % at 5 µM; 0.86% of 360,000 active; AID 588850;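 active means at least 50% inhibition at 5 µM, scaled per plate between neutral and stimulator controls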;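 further: PAF is a Pseudomonas aeruginosa culture filtrate used as stimulus; plate controls were PAF-stimulated DMSO wells for no effect and unstimulated DMSO wells for full effect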
HIF-2a inh: blocks HIF-2a reporter activity; 786-0 RCC cells HIF-2a reporter, luciferase luminescence, overnight; inhibition, % at 18.8 µM; 0.72% of 360,000 active;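 active means inhibition of the luminescence signal of 40% or more relative to plate controls, in a single-dose primary screen at 18.75 µM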
TRPM1 prom inh: MITF TRPM1 promoter inhibition in SK-MEL-5 cells | SK-MEL-5 TRPM1 promoter luciferase, 24 h | 0.83% of 330,000 active | inhibition, % at 12.5 µM | AID 488899;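 active means mean inhibition across replicates of 60% or more, whatever share of single replicates reaches that level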
* hit, by the source's call; ? = inconclusive; nt = no result given; ! = not confirmed by another sample.

SMILES	KKLEB cytotox	Shn3 inh set2	Peg3 prom inh	CF NFkB inh	HIF-2a inh	TRPM1 prom inh
Cc1cc(NCC(=O)Nc2ccc(C)c(S(=O)(=O)N3CCOCC3)c2)ccc1Br	-9.3	16.3	21.2	-13.7	11.2	nt
O=C(Nc1ccc(Oc2ccc(Cl)cc2)c(Cl)c1)c1cc(I)cc(I)c1O	23.0	2.9	82.2*	65.5*	-33.6	4.8
CC(C)(CO)NCc1c(OCc2ccc(Cl)cc2)ccc2ccccc12	-1.3	16.6	53.7*	10.8	-54.3	-9.8
Cc1ccc2nc(N(CCCN(C)C)C(=O)CCc3ccccc3)sc2c1	-5.8	-19.4	53.1*	0.0	-15.4	-5.8
Cn1cc(C(=O)N/N=C/c2c(O)ccc3ccccc23)ccc1=O	-4.1	90.6*	42.5	-12.4	-2.1	68.8*
Clc1nc(Cl)nc(N(c2ccccc2)c2ccccc2)n1	11.5	15.8	3.9	-1.0	18.4	22.6
CCN(c1ccccc1)S(=O)(=O)c1ccc(C(=O)NCC(=O)Nc2ccc(F)c(F)c2F)cc1	-2.8	20.1	20.5	10.4	9.0	20.6
CCN(CC)S(=O)(=O)c1cccc(-n2c(O)c(C=Nc3ccccc3C(=O)O)c3ccccc3c2=O)c1	33.6	-18.4	23.7	91.3*	3.0	53.5
Cc1cc2cc(CN(CC3CCCO3)C(=S)Nc3ccccc3)c(=O)[nH]c2cc1C (stereo not given)	-4.9	90.3*	36.8	3.7	14.5	8.0
CN(C)C(=O)C(OC(=O)c1ccc2ccccc2n1)c1ccccc1 (stereo not given)	9.1	-28.5	7.0	-7.8	22.7	-6.1
O=C(CCc1ccccc1)c1ccc2c(c1)OCCCO2	-6.1	-67.5	-306.9	-6.6	-254.4	-126.4
COCCCn1c(-c2ccc(S(=O)(=O)N3CCOCC3)cc2)csc1=Nc1ccccc1	0.4	91.2*	9.5	-15.4	11.6	28.9
O=S(=O)(NC(=NCc1ccccc1)c1ccccc1)c1ccccc1	-13.2	-0.8	12.6	-3.5	9.3	10.1
O=C(C[C@H]1C/C=C\CC[C@H](Cc2ccc(F)cc2)C(=O)O[C@@H](c2ccccc2)CNC1=O)N[C@@H](CO)Cc1ccccc1	3.6	26.3	65.5*	14.1	17.4	0.7
CN(C1CCCCC1)S(=O)(=O)c1ccc2c(c1)CCC(=O)N2	-7.2	7.2	6.4	-20.4	4.2	-10.0
CC(C)(C)c1ccc(Cn2c(=N)n(CC(O)c3ccco3)c3ccccc32)cc1 (stereo not given)	-22.5	82.5*	105.4*	24.7	1.0	98.0*
C=CCOC(=O)c1[nH]c2c(c1C)C(=O)CC(c1cc(OC)c(OC)c(OC)c1)C2 (stereo not given)	2.6	88.3*	16.9	-1.8	-5.6	32.8
COc1cccc(NC(=O)CSc2nc3c(sc4ccccc43)c(=O)n2CCCN2CCCC2)c1	-14.5	-39.2	94.3*	-5.5	-27.8	98.2*
Nc1c(Br)cc2c(c1Br)C(O)c1ccccc1-2 (stereo not given)	-7.6	93.8*	-41.8	-15.0	-41.1	2.3
CCCc1c(C(=O)N/N=C(\C)c2ccccn2)nnn1-c1nonc1N	-8.5	89.4*	40.3	-17.8	9.4	nt
CCCC(=O)NC(c1ccc(OC)cc1)c1c(O)ccc2ccccc12 (stereo not given)	-16.8	0.0	34.8	30.5	27.5	21.7
CCCCCCN1C[C@@H](n2cc(-c3ccc(F)cc3)nn2)[C@H](O)C[C@@H]1c1ccc(Cl)cc1	10.8	?	68.9*	28.6	-84.5	nt
O=C1c2cccc(NCCCNCCO)c2C(=O)c2cccc(NCCCNCCO)c21	-3.6	-49.1	108.6*	-34.3	48.0*	85.8*
CCOc1cccc2sc(N(CCCN(C)C)C(=O)Cc3ccccc3)nc12	6.3	-14.4	-31.9	-2.5	13.2	13.2
COc1ccc(-c2noc(N3CCC(C(=O)NCCCN4CCCC(C)C4)CC3)n2)cc1 (stereo not given)	-2.4	10.8	-43.5	5.9	-46.3	nt
SMILES	KKLEB cytotox	Shn3 inh set2	Peg3 prom inh	CF NFkB inh	HIF-2a inh	TRPM1 prom inh
CC(NC(C(=O)c1ccccc1)c1ccccc1)c1ccccc1 (stereo not given)	-5.6	6.8	-28.4	24.0	-40.3	4.6
COc1ccc(CNC(=O)C(c2ccncc2)N(C(=O)Cc2cccs2)c2ccccc2)cc1 (stereo not given)	13.2	-8.3	3.6	-8.1	15.5	20.4
CN1CCN(C2=Cc3ccccc3Sc3cc(F)c(F)cc32)CC1	-10.0	-5.8	15.0	5.1	10.8	-27.1
CCNC(=S)N1CCN(C(=O)C(Cc2ccccc2)NC(C)=O)CC1 (stereo not given)	8.7	-1.2	-1.7	15.1	21.9	-2.2
N/C(=N\S(=O)(=O)c1cccs1)c1ccccc1	-4.9	4.0	3.0	-2.4	8.5	0.0
CCC(C)Sc1cccc(-c2nc3ccccn3c2NCc2ccccc2)c1 (stereo not given)	-16.0	13.5	73.3*	3.9	-300.6	-3.1
Cc1ccccc1NC(=O)OCc1ccccc1	3.4	-44.6	-180.3	4.9	-195.5	-46.9
Nc1ccc(N=Nc2ccccc2)c2ccccc12	7.3	-0.8	3.1	-2.9	-7.4	9.3
Clc1ccccc1Nc1nc(-c2ccncc2)nc2ccccc12	-0.3	19.9	-0.8	-9.8	23.1	-21.9
Cc1nn(-c2ccccc2)c(C)c1/C=N/n1c(-c2ccc(Cl)cc2)n[nH]c1=S	2.8	10.7	52.7*	17.2	8.4	3.9
Cc1oc2c(Cl)c(Cl)c(O)c(CN(C)C)c2c1C(=O)c1ccc(Cl)cc1	12.7	16.0	-7.5	50.7*	21.3	-10.2
Cn1cc(S(=O)(=O)N2CCc3ccccc32)cc1C(=O)NC(C)(C)C	0.0	89.2*	1.9	-9.7	13.0	28.8
CCCCCOc1ccc(C(=O)C(c2ccccc2)N2CCOCC2)cc1 (stereo not given)	-3.2	10.6	25.9	15.3	22.8	7.1
Oc1ccc(C[C@H]2CNC(=S)N2C[C@H]2CCCN2C[C@H](Cc2ccccc2)N2C[C@H](Cc3ccc(O)cc3)N(CC3CCCCCC3)C2=S)cc1	-21.2	-1.4	75.7*	44.8	-17.1	nt
Cc1cc(C(=O)Nc2cnc3ccccc3c2)ccc1[N+](=O)[O-]	6.1	-45.1	-268.6	-15.8	-312.8	-0.7
CC1(C)CC(=O)C2=C(C1)NC(Nc1nc3ccccc3o1)=NC2c1ccccn1 (stereo not given)	-7.1	7.6	-3.0	-2.7	21.8	7.3
Cc1ccc(C(=O)CCC(=O)OCC(=O)NNC(=O)c2ccc([N+](=O)[O-])cc2)cc1	0.9	-46.7	11.3	2.1	7.0	-3.5
CCCCCCN1C[C@H](O)[C@@H](n2cc(-c3ccc(F)cc3)nn2)C[C@@H]1c1ccc(Cl)cc1	-1.8	16.0	32.2	12.3	11.1	nt
